In ChEMBL document CHEMBL1961873, “Compounds: GSK PKIS; Assays: Nanosyn kinase panel” (2012) one finds inhibition data, which are given here for eight compounds.

The target in assay [1] is T1, Tyrosine-protein kinase receptor TYRO3 (Homo sapiens) (UniProt Q06418).
T1 sequence (whole entry): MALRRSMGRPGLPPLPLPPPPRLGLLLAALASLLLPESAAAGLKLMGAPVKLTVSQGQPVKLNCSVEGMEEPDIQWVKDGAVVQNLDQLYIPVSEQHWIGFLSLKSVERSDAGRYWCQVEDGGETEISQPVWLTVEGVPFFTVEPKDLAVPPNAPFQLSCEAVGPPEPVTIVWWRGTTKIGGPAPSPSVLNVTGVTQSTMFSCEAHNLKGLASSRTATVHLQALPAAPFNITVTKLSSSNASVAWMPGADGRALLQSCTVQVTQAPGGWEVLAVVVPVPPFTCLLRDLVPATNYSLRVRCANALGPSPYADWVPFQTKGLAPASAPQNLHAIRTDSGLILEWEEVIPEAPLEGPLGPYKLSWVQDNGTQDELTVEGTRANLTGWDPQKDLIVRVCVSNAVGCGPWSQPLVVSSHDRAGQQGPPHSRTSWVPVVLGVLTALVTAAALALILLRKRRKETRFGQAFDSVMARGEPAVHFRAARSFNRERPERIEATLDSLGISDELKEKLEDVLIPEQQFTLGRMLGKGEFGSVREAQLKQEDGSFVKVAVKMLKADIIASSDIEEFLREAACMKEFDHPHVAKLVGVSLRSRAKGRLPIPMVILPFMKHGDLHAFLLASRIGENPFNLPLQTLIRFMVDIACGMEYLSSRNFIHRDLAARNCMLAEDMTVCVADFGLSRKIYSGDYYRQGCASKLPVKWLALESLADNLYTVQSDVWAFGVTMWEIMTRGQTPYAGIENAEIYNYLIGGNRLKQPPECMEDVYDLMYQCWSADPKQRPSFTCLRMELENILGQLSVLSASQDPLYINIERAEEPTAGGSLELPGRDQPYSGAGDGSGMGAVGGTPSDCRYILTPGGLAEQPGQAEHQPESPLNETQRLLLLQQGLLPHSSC
The following applies: at 1 µM.

In assay [2] the target is Tyrosine-protein kinase Yes (Homo sapiens) (UniProt P07947). Conditions: at 0.1 µM.
Chain of Tyrosine-protein kinase Yes (Homo sapiens) (P07947 2-543 limits assumed): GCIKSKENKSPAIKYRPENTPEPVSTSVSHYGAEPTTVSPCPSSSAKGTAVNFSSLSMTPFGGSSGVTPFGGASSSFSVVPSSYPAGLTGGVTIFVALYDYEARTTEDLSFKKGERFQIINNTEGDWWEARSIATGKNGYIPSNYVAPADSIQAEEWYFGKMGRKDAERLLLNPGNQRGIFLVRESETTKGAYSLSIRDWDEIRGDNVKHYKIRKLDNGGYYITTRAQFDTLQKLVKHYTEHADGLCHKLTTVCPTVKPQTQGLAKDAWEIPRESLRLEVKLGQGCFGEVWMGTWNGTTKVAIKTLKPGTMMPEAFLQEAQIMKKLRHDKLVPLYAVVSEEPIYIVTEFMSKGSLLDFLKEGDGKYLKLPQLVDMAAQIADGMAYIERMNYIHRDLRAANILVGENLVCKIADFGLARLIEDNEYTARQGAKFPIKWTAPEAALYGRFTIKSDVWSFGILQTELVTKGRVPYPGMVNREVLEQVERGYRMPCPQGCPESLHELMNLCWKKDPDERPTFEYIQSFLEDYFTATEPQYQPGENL
For assay [3] the target is unchanged. The following applies: at 1 µM.
The target in assay [4] is T2, Tyrosine-protein kinase ZAP-70 (Homo sapiens) (UniProt P43403).
T2 sequence (whole entry): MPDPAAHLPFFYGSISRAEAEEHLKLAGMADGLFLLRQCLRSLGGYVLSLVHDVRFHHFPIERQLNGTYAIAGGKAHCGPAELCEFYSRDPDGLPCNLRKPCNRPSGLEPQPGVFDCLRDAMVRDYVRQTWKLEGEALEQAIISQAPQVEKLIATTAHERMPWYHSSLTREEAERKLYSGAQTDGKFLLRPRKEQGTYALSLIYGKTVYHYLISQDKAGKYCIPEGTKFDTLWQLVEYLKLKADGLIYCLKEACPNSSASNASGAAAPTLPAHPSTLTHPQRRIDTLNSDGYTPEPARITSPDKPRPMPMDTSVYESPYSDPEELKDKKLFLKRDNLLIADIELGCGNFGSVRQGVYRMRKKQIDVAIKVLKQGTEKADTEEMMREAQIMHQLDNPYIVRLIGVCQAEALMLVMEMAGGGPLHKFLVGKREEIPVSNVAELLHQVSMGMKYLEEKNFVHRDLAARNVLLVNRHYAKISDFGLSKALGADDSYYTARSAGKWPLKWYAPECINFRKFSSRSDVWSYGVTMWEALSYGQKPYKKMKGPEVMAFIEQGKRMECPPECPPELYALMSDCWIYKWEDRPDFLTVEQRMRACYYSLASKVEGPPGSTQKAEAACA
Conditions: at 0.1 µM.

The target of assay [5] is T2, Tyrosine-protein kinase ZAP-70 (Homo sapiens). The following applies: at 1 µM.
Assay [6] has as its target Serine/threonine-protein kinase B-raf (Homo sapiens) (UniProt P15056). The following applies: at 0.1 µM.
For assay [7] the target is unchanged. Conditions: at 1 µM.
For assay [8], the system named is Serine/threonine-protein kinase B-raf (Homo sapiens), P15056 [V600E]. The following applies: at 0.1 µM.
Chain of Serine/threonine-protein kinase B-raf (Homo sapiens), P15056 [V600E] (P15056 whole entry V600E): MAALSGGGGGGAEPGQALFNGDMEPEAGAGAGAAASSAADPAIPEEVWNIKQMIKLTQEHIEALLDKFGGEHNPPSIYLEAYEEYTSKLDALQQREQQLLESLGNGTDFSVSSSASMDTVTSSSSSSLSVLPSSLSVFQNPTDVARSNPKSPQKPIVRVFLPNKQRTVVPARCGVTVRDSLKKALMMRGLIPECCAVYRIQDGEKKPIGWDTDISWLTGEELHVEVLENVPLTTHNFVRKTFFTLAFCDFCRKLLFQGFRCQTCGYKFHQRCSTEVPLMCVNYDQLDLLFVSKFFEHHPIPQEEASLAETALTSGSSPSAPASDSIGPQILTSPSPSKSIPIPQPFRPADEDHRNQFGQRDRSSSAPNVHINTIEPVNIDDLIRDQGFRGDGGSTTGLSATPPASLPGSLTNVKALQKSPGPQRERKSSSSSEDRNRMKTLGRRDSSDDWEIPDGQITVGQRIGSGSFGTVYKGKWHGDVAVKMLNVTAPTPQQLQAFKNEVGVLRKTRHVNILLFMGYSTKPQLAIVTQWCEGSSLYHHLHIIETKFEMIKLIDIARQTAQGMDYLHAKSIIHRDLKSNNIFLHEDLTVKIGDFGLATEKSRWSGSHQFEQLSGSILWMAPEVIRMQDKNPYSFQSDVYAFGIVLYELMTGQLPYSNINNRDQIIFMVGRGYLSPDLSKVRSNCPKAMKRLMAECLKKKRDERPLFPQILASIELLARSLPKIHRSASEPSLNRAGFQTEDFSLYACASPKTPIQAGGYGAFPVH
Assay [9] shares this test system. Conditions: at 1 µM.
For assay [10], the target named is RAF proto-oncogene serine/threonine-protein kinase (Homo sapiens) (UniProt P04049). Conditions: at 0.1 µM.
Chain of RAF proto-oncogene serine/threonine-protein kinase (Homo sapiens) (P04049 whole entry): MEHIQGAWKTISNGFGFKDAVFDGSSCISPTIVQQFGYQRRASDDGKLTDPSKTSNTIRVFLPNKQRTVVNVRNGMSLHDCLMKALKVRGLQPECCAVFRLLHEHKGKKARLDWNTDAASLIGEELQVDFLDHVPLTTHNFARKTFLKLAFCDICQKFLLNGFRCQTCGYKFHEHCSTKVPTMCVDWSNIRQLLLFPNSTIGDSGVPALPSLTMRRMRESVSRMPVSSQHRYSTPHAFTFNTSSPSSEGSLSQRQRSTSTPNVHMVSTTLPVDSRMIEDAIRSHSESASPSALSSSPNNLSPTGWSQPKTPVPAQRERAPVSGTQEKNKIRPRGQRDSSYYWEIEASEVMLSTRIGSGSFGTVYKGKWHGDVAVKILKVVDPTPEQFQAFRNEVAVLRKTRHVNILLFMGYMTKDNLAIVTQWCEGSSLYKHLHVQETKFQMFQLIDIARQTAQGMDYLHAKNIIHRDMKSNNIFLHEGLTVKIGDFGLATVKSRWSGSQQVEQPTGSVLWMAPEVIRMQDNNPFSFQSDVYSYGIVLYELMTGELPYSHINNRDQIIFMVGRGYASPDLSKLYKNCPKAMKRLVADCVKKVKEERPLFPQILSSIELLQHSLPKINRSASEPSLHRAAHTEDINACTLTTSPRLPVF
The target is the same in assay [11]. The following applies: at 1 µM.
In assay [12] the target is T3, Interleukin-1 receptor-associated kinase 4 (Homo sapiens) (UniProt Q9NWZ3).
T3 sequence (whole entry): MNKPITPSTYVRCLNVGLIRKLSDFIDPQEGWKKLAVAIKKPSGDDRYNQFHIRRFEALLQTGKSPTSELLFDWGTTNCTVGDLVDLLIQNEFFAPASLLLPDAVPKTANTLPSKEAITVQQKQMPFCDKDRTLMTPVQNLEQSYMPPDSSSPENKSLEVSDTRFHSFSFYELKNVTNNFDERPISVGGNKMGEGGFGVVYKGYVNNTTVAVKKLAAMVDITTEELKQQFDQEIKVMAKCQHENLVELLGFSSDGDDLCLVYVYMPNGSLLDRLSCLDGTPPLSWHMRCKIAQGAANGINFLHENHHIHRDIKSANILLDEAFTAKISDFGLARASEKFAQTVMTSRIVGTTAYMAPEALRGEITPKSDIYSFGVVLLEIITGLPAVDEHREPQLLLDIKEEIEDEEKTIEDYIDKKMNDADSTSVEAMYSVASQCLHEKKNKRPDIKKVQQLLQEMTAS
Conditions: at 0.1 µM.

The target in assay [13] is T3, Interleukin-1 receptor-associated kinase 4 (Homo sapiens). Conditions: at 1 µM.
The target of assay [14] is Leucine-rich repeat serine/threonine-protein kinase 2 (Homo sapiens) (UniProt Q5S007). The following applies: at 0.1 µM.
Chain of Leucine-rich repeat serine/threonine-protein kinase 2 (Homo sapiens) (Q5S007 whole entry): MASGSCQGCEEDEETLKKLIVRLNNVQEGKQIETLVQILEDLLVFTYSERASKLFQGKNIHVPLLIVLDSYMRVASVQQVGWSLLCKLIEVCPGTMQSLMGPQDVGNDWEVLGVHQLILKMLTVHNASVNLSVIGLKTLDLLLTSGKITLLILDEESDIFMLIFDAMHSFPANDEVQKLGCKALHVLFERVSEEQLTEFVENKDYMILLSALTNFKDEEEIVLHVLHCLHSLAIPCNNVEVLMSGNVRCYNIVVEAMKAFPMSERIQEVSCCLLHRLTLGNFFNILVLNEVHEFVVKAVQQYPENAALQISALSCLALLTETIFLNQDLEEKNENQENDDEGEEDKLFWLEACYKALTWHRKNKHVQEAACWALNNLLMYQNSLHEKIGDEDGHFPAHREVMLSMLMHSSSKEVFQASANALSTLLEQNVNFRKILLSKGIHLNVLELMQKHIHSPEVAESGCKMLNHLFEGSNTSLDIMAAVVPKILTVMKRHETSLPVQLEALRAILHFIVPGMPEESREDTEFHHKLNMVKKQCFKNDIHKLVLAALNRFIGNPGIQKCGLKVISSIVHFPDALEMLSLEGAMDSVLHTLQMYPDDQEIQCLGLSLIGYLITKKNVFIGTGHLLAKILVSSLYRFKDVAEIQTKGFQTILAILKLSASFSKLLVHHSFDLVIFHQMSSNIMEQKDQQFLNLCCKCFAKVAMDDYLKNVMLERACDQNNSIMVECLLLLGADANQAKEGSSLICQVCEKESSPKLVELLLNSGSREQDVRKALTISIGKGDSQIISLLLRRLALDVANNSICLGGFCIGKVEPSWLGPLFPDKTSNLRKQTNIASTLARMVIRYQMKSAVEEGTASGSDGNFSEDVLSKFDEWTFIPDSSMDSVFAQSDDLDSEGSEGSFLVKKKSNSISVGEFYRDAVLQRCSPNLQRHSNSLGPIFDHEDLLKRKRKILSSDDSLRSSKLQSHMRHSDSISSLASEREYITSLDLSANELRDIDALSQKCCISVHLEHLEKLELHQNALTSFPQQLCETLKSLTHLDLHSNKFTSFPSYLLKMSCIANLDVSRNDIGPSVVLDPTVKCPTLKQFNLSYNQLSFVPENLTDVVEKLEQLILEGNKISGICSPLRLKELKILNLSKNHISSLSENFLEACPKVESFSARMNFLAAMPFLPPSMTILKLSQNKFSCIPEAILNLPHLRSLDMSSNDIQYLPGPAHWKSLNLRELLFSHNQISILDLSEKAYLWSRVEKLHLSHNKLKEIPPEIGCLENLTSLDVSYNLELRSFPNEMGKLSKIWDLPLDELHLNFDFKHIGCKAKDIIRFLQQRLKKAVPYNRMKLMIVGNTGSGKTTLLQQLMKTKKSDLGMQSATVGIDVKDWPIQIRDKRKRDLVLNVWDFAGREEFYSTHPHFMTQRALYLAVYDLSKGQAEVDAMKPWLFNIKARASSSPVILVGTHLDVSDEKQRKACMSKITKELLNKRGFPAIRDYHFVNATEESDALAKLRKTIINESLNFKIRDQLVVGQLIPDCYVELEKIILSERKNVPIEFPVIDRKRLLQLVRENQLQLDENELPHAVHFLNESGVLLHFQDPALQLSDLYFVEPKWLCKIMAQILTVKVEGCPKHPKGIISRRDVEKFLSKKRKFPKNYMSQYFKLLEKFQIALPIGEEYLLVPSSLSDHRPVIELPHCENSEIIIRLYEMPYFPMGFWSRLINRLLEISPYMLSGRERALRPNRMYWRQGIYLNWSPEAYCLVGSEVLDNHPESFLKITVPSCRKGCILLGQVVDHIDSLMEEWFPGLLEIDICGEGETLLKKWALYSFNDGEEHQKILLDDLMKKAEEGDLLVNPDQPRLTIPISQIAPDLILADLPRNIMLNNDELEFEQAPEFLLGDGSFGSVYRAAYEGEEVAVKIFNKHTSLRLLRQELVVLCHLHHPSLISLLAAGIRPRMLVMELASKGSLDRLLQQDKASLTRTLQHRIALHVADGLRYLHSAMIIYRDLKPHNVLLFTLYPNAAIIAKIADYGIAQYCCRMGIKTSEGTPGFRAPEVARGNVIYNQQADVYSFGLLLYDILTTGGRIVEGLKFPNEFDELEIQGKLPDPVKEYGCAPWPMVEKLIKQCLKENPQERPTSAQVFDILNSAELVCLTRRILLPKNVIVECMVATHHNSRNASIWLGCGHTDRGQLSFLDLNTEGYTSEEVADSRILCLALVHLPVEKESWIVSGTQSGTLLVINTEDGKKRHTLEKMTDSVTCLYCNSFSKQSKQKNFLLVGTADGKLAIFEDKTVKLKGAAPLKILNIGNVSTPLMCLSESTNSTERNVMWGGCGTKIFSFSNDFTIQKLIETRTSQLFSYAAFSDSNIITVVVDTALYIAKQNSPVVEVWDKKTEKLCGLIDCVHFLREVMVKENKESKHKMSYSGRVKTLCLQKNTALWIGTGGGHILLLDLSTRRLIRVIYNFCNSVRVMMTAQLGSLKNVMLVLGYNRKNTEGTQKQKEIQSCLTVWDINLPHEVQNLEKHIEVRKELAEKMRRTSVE
Assay [15] shares this target. The following applies: at 1 µM.
Assay [16] relates to Leucine-rich repeat serine/threonine-protein kinase 2 (Homo sapiens), Q5S007 [G2019S]. Conditions: at 0.1 µM.
Chain of Leucine-rich repeat serine/threonine-protein kinase 2 (Homo sapiens), Q5S007 [G2019S] (Q5S007 whole entry G2019S): as the sequence (Q5S007 whole entry) above, with G2019S counted along it
For assay [17] the test system is unchanged. Conditions: at 1 µM.

Chain of Serine/threonine-protein kinase B-raf (Homo sapiens) (P15056 whole entry): as the sequence (P15056 whole entry V600E) above, with E600V counted along it

For the compound `CS(=O)(=O)Nc1ccc(N/C=C2\C(=O)Nc3ccccc32)cc1`, the inhibition in assay [1] was 6.06%; in assay [2], -1.31%; in assay [3], 10.4%; in assay [4] it was -3.14%; in assay [5], -2.93%; in assay [6], -2.74%. Also, the inhibition was -2.55% in assay [7]; -3.06% in assay [8]; -2.04% in assay [9]; -5.04% in assay [10]; -2.68% in assay [11]; -0.49% in assay [12]. The inhibition in [13] was -0.15%; in assay [14], 1.31%; in assay [15], 18.1%; in assay [16], 5.01%; in assay [17], 31.3%.
Regarding `O=C1NC(=O)C(N2CCc3ccccc32)=C1c1ccc(Cl)cc1`, the inhibition came to 3.19% in [1]; 0.13% in assay [2]; 1.35% in [3]; 3.14% in [4]; 4.58% in assay [5]; 6% in [6]. The inhibition in assay [7] came to 7.8%; in assay [8], 6.55%; in [9], 6.79%; in assay [10], 0.98%; in assay [11], 0.17%; in assay [12], 3.05%. Besides, the inhibition stood at 1.81% in assay [13]; 3.88% in [14]; 8.75% in assay [15]; 4.99% in [16]; 10.7% in [17].
In the case of `O=C1NC(=O)C(c2ccccc2Cl)=C1Nc1cccc(O)c1`, the inhibition in [1] was 1.2%; in assay [2], 1.06%; in assay [3], -1.97%; in [4], 1.65%; in assay [5], 0.4%; in [6], 3.05%. Moreover, the inhibition in assay [7] is 3.21%; in assay [8], 3.01%; in assay [9] it was 2.95%; in [10], 4.73%; in assay [11], -0.43%; in [12] it was -2%. The inhibition worked out at 1.87% in [13]; 4.27% in [14]; 13.2% in assay [15]; 3.28% in assay [16]; 14.6% in assay [17].
As to `NS(=O)(=O)c1ccc(N/N=C2\C(=O)Nc3ccc(C(=O)NCCc4c[nH]cn4)cc32)cc1`, the inhibition in [1] worked out at 21.7%; in [2] it was 2.67%; in [3], 11.8%; in assay [4] it was 1.45%; in [5], 5.13%; in assay [6] it was 7%. Further, the inhibition in assay [7] is 16.5%; in assay [8], 6.04%; in assay [9], 15.9%; in assay [10], -2.7%; in assay [12], -1.81%; in [13], 2.08%. In addition, the inhibition in [14] was determined as 10.3%; in assay [15], 16.9%; in assay [16], 15.3%; in assay [17], 50%.
In the case of `NC(=O)c1ccc(-c2nc(-c3ccccn3)c(-c3ccc4c(c3)OCO4)[nH]2)cc1`, the inhibition in assay [1] is 1.12%; in assay [2], 2.51%; in [3] it was 7.17%; in assay [4], 0.96%; in assay [5] it was -2.34%; in assay [10], -6.15%. The inhibition in assay [11] was found to be 15.6%; in [12], 2.26%; in assay [13] it was 1.06%; in assay [14], 2.49%; in assay [15] it was 5.02%; in [16], 2.85%. In addition, the inhibition in [17] stood at 3.41%.
Turning to `O=C1NC(=O)C(c2cccc(Cl)c2)=C1Nc1ccc(O)c(Cl)c1`, the inhibition in assay [1] came to 0.29%; in assay [2], 2.84%; in assay [3] it was 2.76%; in [4], 1.5%; in assay [5] it was 2.74%; in [6], 1.14%. For the same compound, the inhibition in assay [7] amounted to 6%; in assay [8], 0.91%; in [9], 7.11%; in [10], 0.68%; in assay [11], 3.11%; in [12], 2.97%. Further, the inhibition stood at 0.96% in [13]; 4.5% in assay [14]; 18.4% in assay [15]; 4.28% in [16]; 30% in assay [17].
As for `Nc1ncnc2occ(-c3ccc(NC(=O)Nc4cc(C(F)(F)F)cc(C(F)(F)F)c4)cc3)c12`, the inhibition in [1] was 29.6%; in assay [2] it was 1.45%; in [3], 11.7%; in assay [4] it was 2.13%; in assay [6], 3.58%; in assay [7], 7.33%. The inhibition in [8] is 2.27%; in assay [9] it was 7.76%; in [10], 4.46%; in assay [11], 3.32%; in [12] it was -4.93%; in assay [13], 1.16%. Moreover, the inhibition in assay [14] worked out at 9.63%; in [15] it was 16.7%; in assay [16], 4.56%; in assay [17], 26.1%.
As for `COc1cc2c(cc1Nc1nc(N3CCc4ccccc43)c3cc[nH]c3n1)N(C(=O)CN(C)C)CC2`, the inhibition in [1] was 1.54%; in [2], -0.07%; in assay [3], -1.83%; in assay [4] it was 1.18%; in assay [6] it was 1.69%; in [7], 2.22%. Moreover, the inhibition in assay [8] was 1.91%; in [9], 1.68%; in [10], -4.52%; in assay [11] it was -4.34%; in assay [12], -0.95%; in [13], 0.98%. Also, the inhibition in assay [14] was 17.6%; in [15], 19.3%; in [16] it was 18.2%; in [17] it was 57.1%.

In general, inhibition refers to the drop in the measured response relative to a control, in per cent.
